From PubChem BioAssay AID620 (Sanford-Burnham Center for Chemical Genomics, 2007) come the findings set out here.

The campaign covered roughly 87,000 compounds. About 360 (0.41%) were called active. What follows is part of a selection rich in actives, with near analogues and random picks from the rest. Unmarked numbers belong to inactive results. Rule as the data show it: active = cytotoxicity above about 50%; inactive = the rest.

A short description of the assay: cytotoxicity in HT1080 fibrosarcoma cells, cell-based, fluorescence readout (AID 620).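 Also: cells exposed to compound overnight then 4 h with Alamar Blue; 0% = vehicle DMSO and 100% = killing control.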 The conditions noted are these: HT1080 viability, at 10 µM, stronger effect = higher value.
For the compound `N#CC1=C(N)Oc2cc3ccccc3cc2C1c1cccnc1` (configuration not stated), the cytotoxicity is 47.6%.

Consider `CCCCCOc1ccc(C(=O)C(c2ccccc2)N2CCOCC2)cc1` (configuration not stated), for which the cytotoxicity is -2%.

For the compound `CN(C)CCCNC(=O)CC(c1ccccc1)c1ccccc1O` (configuration not stated), the cytotoxicity was 5.3%.

As for `COc1ccc2c(c1)Sc1ccccc1N2CCN(C)C`, the cytotoxicity was 58.8% (active).

Consider `Cc1ccc2[nH]c(=O)c(CN(Cc3ccco3)C(=O)c3cccs3)cc2c1`, for which the cytotoxicity was 4.9%.

In the case of `CCC(C)OC(=O)c1[nH]c2c(c1C)C(=O)CC(c1ccc(N(C)C)cc1)C2` (configuration not stated), the cytotoxicity was -1.9%.

On to `COCCNC(=O)COC(=O)/C=C/c1c(C)nn(Cc2ccc(Cl)cc2Cl)c1Cl`, for which the cytotoxicity is 5.2%.

As for `COc1ccccc1NS(=O)(=O)c1ccc(Cl)cc1`, the cytotoxicity was 11.9%.

In the case of `O=C(C1CCCN1S(=O)(=O)c1ccc(Cl)c(Cl)c1)N1CCCCC1` (configuration not stated), the cytotoxicity was -5%.

With `CC(C)(C)c1ccc(C(O)CCCN2CCC(C(O)(c3ccccc3)c3ccccc3)CC2)cc1` (configuration not stated), the cytotoxicity was 93.4% (active).

`CCOc1cc(N2CCOCC2)c(OCC)cc1NC(=O)CCS(=O)(=O)c1ccc(Cl)cc1`: the cytotoxicity was 6.9%.

Consider `Cn1c(=O)c2c(-c3ccccc3)n(-c3ccccc3O)cc2n(C)c1=O`, for which the cytotoxicity is 35.8%.

`O=C(c1ccc2c3c(cccc13)CC2)N1CCOCC1`: the cytotoxicity is -18.7%.

As to `CSCC[C@H](Nc1ncnc2sc(C)c(C)c12)C(=O)O`, the cytotoxicity is -6%.

Consider `COc1ccccc1-c1cc(C(=O)Nc2cccnc2)no1`, for which the cytotoxicity is 58.1% (active).

With `CC(=O)c1ccc(NC(=O)CSc2nc3nc(C)cc(C)n3n2)cc1`, the cytotoxicity is -1.8%.

Regarding `CCOc1ccc2nc3sc(C(=O)N4CCN(C)CC4)c(N)c3cc2c1`, the cytotoxicity is -19.5%.

Turning to `CCOC(=O)c1ccc(N=CC2=C(O)CC(c3ccco3)CC2=O)cc1` (configuration not stated), the cytotoxicity is -1.5%.

`COc1ccc(N2CCN(C(=O)CN(Cc3ccc(Cl)cc3)S(C)(=O)=O)CC2)cc1`: the cytotoxicity was -6.4%.

As for `Cc1ccc2nc(NCc3ccccc3)[nH]c2c1`, the cytotoxicity is 63.1% (active).

As to `COc1ccc(C(=O)Nn2c(C)ccc2C)cc1OC`, the cytotoxicity was -1%.

On to `OC(c1cccnc1)c1cccs1` (configuration not stated), for which the cytotoxicity was -4.7%.

For `CCOC(=O)C1=C(N)n2c(s/c(=C\c3ccco3)c2=O)=C(C(=O)OCC)C1c1ccco1` (configuration not stated), the cytotoxicity is 36.1%.

Consider `CCOc1ccccc1NC(=O)N1CCC(c2nc3ccc(C)cc3[nH]2)CC1`, for which the cytotoxicity was -20.4%.

Take `COc1ccc2nc3oc(C(=O)N4CCN(c5ccccc5F)CC4)cc3cc2c1`: the cytotoxicity was -0.7%.

With `COC(=O)CSc1cc(C)nc(SC)n1`, the cytotoxicity is -7.3%.

As for `Cc1cccc2cc3c(N)c(C(=O)N4CCOCC4)sc3nc12`, the cytotoxicity is 59% (active).

Take `Cc1c(C(=O)OCC2CCCO2)[nH]c2c1C(=O)CC(c1ccc(N(C)C)cc1)C2` (configuration not stated): the cytotoxicity was -2.7%.

As for `Cc1oc(-c2ccccc2F)nc1CN1CCC(C(=O)NCc2cccs2)CC1`, the cytotoxicity was -2.2%.

Consider `Cc1cc(NC(=O)c2ccco2)ccc1-n1cnnn1`, for which the cytotoxicity was -8.1%.

In the case of `COc1ccc(N2CCN(Cc3nc4c(c(=O)n(C)c(=O)n4C)n3CCc3ccccc3)CC2)cc1`, the cytotoxicity is 0.1%.

Regarding `CS(=O)(=O)c1nc(-c2ccccc2)cc(C(F)(F)F)n1`, the cytotoxicity was 59.4% (active).

For the compound `O=S(=O)(c1ccc(Oc2ccc(S(=O)(=O)N3CCOCC3)cc2)cc1)N1CCOCC1`, the cytotoxicity is -8.2%.

As for `O=C(Nc1cccc(-c2cc3ccccc3oc2=O)c1)c1ccc(Br)o1`, the cytotoxicity was -1.6%.

`O=C1c2ccccc2OC2(C=Cc3ccccc3O2)N1Cc1ccccc1` (configuration not stated): the cytotoxicity is 15.6%.

As for `CC1=C(C)CC(C(=O)NCC(=O)c2ccccc2)C(C(=O)O)C1` (configuration not stated), the cytotoxicity was -5%.

`CCOC(=O)C1=C(C)N(CCCC(=O)O)C(=O)NC1c1ccccc1OC(=O)c1cccs1` (configuration not stated): the cytotoxicity was -19.7%.

In the case of `COc1ccc(OC)c(Nc2cc(C)nc3ccccc23)c1`, the cytotoxicity was 20.6%.

Regarding `CSC1CCCCC1(O)CSc1nc2ccccc2o1` (configuration not stated), the cytotoxicity is -0.9%.

Turning to `CCn1c(SCC(=O)Nc2ccc3c(c2)OCO3)nnc1-c1cnccn1`, the cytotoxicity is 102% (active).

Consider `CCOC(=O)COc1ccc(S(=O)(=O)N2CCN(c3ccccc3F)CC2)cc1`, for which the cytotoxicity is -0.3%.

Consider `COn1c(=O)c(-c2cccs2)[n+]([O-])c2ccccc21`, for which the cytotoxicity is -15.3%.

For `CCCOc1ccccc1C1CC(=O)NC2=C1C(=O)CCC2` (configuration not stated), the cytotoxicity was 39.4%.

With `CCOC(=O)CSc1nc2c(c(=O)[nH]c(=O)n2C)n1C/C=C(/C)Cl`, the cytotoxicity was 12%.

Regarding `Cn1c(=O)[nH]c(=O)c2c1nc(CN1CCN(c3ccccc3F)CC1)n2CC(N)=O`, the cytotoxicity was -7.3%.

Take `COc1cc2[nH]cc(C(=O)NCCc3ccccc3)c(=O)c2cc1OC`: the cytotoxicity was 5.3%.

For the compound `Cc1ccc(NC(=O)Cn2nnc(-c3ccccc3NC(=O)c3cccs3)n2)cc1`, the cytotoxicity was 61.8% (active).

Take `CN1CCN(Cc2cc(COCc3ccccc3)c3cccnc3c2O)CC1`: the cytotoxicity is 43.1%.

In the case of `Cc1cccc(C)c1NC(=O)CSc1nc(-c2ccco2)cc(C(F)(F)F)n1`, the cytotoxicity was 3.3%.

Consider `C=CCn1c(N2C(=O)CC(Cc3ccccc3)C2=O)nc2ccccc21` (configuration not stated), for which the cytotoxicity is 5.8%.

`Cc1ccc(S(=O)(=O)Nc2cccc3ncccc23)s1`: the cytotoxicity is 54.9% (active).

Regarding `COc1ccc(Cl)cc1NC(=O)/C=C\C(=O)O`, the cytotoxicity was -3.8%.

Consider `C=CCOc1ccc2nc(NC(=O)OC)[nH]c2c1`, for which the cytotoxicity is 62.3% (active).

In the case of `COc1ccc(OC)c(S(=O)(=O)Nc2cc(OC)c(Cl)cc2OC)c1`, the cytotoxicity is 9.8%.

Take `CCOC(=O)c1[nH]c(C)c(C(=O)Nc2cccc(Cl)c2C)c1C`: the cytotoxicity is 33.8%.

`CCn1ncc(C2=NOC(C(=O)NCc3ccc(Cl)cc3)C2)c1C` (configuration not stated): the cytotoxicity was 71.2% (active).

For the compound `COc1cccc2c(=O)n(CC(=O)NC3CCCC3)ccc12`, the cytotoxicity was 2.2%.

On to `O=C(CN(c1ccccc1F)S(=O)(=O)c1ccccc1)NC1CCCCCC1`, for which the cytotoxicity is -8.6%.

`CCOC(=O)c1[nH]c(C)c(C(=O)Nc2ccc(C)c(C)c2)c1C`: the cytotoxicity was -11.9%.

Turning to `COc1ccc(CC(=O)N2CCN(C(=O)c3ccco3)CC2)cc1`, the cytotoxicity was 4.7%.

As to `CCOC(=O)N1CCN(C(=O)c2ccc(CS(=O)(=O)c3ccc(OC)cc3)o2)CC1`, the cytotoxicity was 0.8%.

With `CCCn1c(=N)c(C(=O)NC2CCCC2)cc2c(=O)n3cccc(C)c3nc21`, the cytotoxicity was 9.1%.

With `CC(C)CNS(=O)(=O)c1ccc(CCC(=O)N2CCOCC2)cc1`, the cytotoxicity was 2.1%.

On to `Cn1c(SCc2ccon2)nc2ccccc2c1=O`, for which the cytotoxicity is 2.4%.

Take `O=c1c2ccccc2c(C=NC2CCS(=O)(=O)C2)c(O)n1-c1ccccc1` (configuration not stated): the cytotoxicity is -6.8%.

For the compound `Cc1cc(N2CCCC2=O)cc(C)c1S(=O)(=O)NCCOc1ccccc1`, the cytotoxicity is 0.6%.

In the case of `Cc1cc(N)n(-c2ncnc3scc(-c4ccc(Cl)cc4)c23)n1`, the cytotoxicity is 7.2%.

Turning to `Cc1ccc(Oc2ccc(S(=O)(=O)N3CCOCC3)cc2C(N)=O)c(-n2nc3ccccc3n2)c1`, the cytotoxicity was 53.4% (active).

For `CCCOc1ccc2nc(NC(=O)OC)[nH]c2c1`, the cytotoxicity is 64.1% (active).

With `O=C(CNc1cccc2ccccc12)N/N=C/C(Br)=C/c1ccccc1`, the cytotoxicity is 1.9%.

`COc1cc(OC)cc(-c2nnc(SCC(=O)N3CCCC3)o2)c1`: the cytotoxicity was 9%.

`COC(=O)c1ccccc1S(=O)(=O)C(C)(C)C`: the cytotoxicity is 7.6%.

As to `COc1cc(NS(=O)(=O)c2ccc(OC)c(C)c2C)c(OC)cc1Cl`, the cytotoxicity is 55.1% (active).

In the case of `COc1ccccc1N(CC(=O)NC1CCCCC1)S(C)(=O)=O`, the cytotoxicity is -0.7%.

For the compound `CC1CCc2c(sc3ncnc(SCC(=O)c4ccccc4)c23)C1` (configuration not stated), the cytotoxicity is 4.4%.

In the case of `CCOc1cc(S(=O)(=O)N2CCN(c3ccc(F)cc3)CC2)c(OCC)cc1-n1cnnn1`, the cytotoxicity was 2.6%.

`COc1cccc(-n2nnnc2SCC(=O)NC2CCCC2)c1`: the cytotoxicity is -4.7%.

Consider `Clc1ccc(C2=Nn3c(nnc3-c3n[nH]c4c3CCC4)SC2)cc1`, for which the cytotoxicity was 6.1%.

With `COCc1[nH]nc2c1C(c1ccccc1Cl)C(C#N)=C(N)O2` (configuration not stated), the cytotoxicity is -4.4%.

As to `CC(C)(C)C(=O)Nc1sc2c(c1C#N)CCCCC2`, the cytotoxicity is 5.8%.

As to `COC(=O)C1CC(=O)N(CCc2c[nH]c3ccccc23)C1` (configuration not stated), the cytotoxicity was 2.6%.

Consider `CCn1ncc(Br)c1C(=O)Nc1ccc(F)cc1F`, for which the cytotoxicity is 2.8%.

Turning to `Cc1nc(NC(C)C)c2oc3ccccc3c2n1`, the cytotoxicity was -2.5%.

Regarding `COC(=O)c1c(C)oc2c1cc(NS(=O)(=O)c1cccs1)c1ccccc12`, the cytotoxicity was 0.6%.

As for `O=C(Nc1nccs1)c1ccc(S(=O)(=O)NCC2CCCCC2)cc1`, the cytotoxicity is -11.1%.

For `Nc1nonc1C(=O)NCCNCc1cc(Br)ccc1OCc1ccccc1F`, the cytotoxicity is 99.7% (active).

In the case of `Nc1cccc2cnccc12`, the cytotoxicity was 20.7%.

Consider `C=C(C)COc1ccc(-c2n[nH]c(C)c2-c2ccc(OC)cc2)c(O)c1`, for which the cytotoxicity is -14.1%.

In the case of `Cc1nc2c(sc3nc4c(cc32)COC(C)(C)C4)c(=O)n1CC(=O)NCc1ccco1`, the cytotoxicity was 55.6% (active).

Consider `COc1ccc(C(=O)Nc2ccc(N3CCOCC3)cc2)cc1OC`, for which the cytotoxicity was -4.9%.

On to `Cc1ccsc1C1NC(=O)c2ccccc2N1` (configuration not stated), for which the cytotoxicity was 7.3%.

With `Cc1cc(C)cc(C(=O)N2CC(C)OC(C)C2)c1` (configuration not stated), the cytotoxicity is -14.9%.

As to `CCC(C)NC(=O)CNS(=O)(=O)c1ccc(C)cc1` (configuration not stated), the cytotoxicity was 1.4%.

On to `COc1cc(NC(=O)c2cccs2)c(C(=O)OCC(=O)NCc2ccccc2)cc1OC`, for which the cytotoxicity is 9.6%.

`Cn1c(=O)c(=O)n(C)c2cc(S(=O)(=O)N3CCc4ccccc43)ccc21`: the cytotoxicity is -4%.

On to `CC(=O)Nc1ccc(NC(=O)Cn2c(CC(=O)N3CCCC3)nc3ccccc32)cc1`, for which the cytotoxicity is -27.7%.

In the case of `CSc1nnc(-c2ccc(S(=O)(=O)N3CCOCC3)cc2)n1CC1CCCO1` (configuration not stated), the cytotoxicity is 0.1%.
